# Experimental data reported in PubChem BioAssay (EPA / NIEHS).
# Results filed as inconclusive are left out. The source made the active and inactive calls. Rule for the calls: active = hit-call score of the fitted dose curve at least 0.9, where 1 is the maximum; inconclusive = response in the unintended direction; inactive = score below 0.9.
# Tests used:
# [1] = test system: zebrafish Androgen Receptor (AR), gene 100005148; experiment: ATG_zfAR_XSP1: Attagene TRANS-FACTORIAL Multi-Species (XSP1) HepG2 Assay for zebrafish Androgen Receptor (AR) (AID 2283771)
# Method: ATG_XSP1_multi-species_TRANS is a cell-based, multiplexed assay created by modifying the existing Attagene TRANS-FACTORIAL system to include a panel of nuclear receptors from some or all the following species: human (Homo sapiens), mouse (Mus musculus), frog (Xenopus laevis), zebrafish (Danio rerio), chicken (Gallus gallus), and turtle (Chrysemys picta). The ECOTOX-FACTORIAL format uses HepG2, a human liver cell line, with measurements taken at 24 hours after chemical dosing in a 24-well plate. Xsp1 included 3 nM 6-alpha-fluorotestosterone to partially stimulate the androgen receptor.ATG_zfAR_XSP1 is one of 29 assay components measured or calculated from the ATG_XSP1_multi-species_TRANS assay. It is designed to make measurements of mRNA induction, a form of inducible reporter, as detected with fluorescence intensity signals by Reverse transcription polymerase chain reaction (RT-PCR) and Capillary electrophoresis technology.The assay endpoint ATG_zfAR_XSP1 was analyzed in the positive analysis fitting direction relative to DMSO as the negative control and baseline of activity. […] Furthermore, this assay endpoint can be referred to as a primary readout, because this assay has produced multiple assay endpoints where this one serves a reporter gene function. […]
# [2] = molecular target: zebrafish Estrogen Receptor (ESR1), esr1 (gene 259252) (UniProt P57717); experiment: ATG_zfER1_XSP1: Attagene TRANS-FACTORIAL Multi-Species (XSP1) HepG2 Assay for zebrafish Estrogen Receptor (ESR1) (AID 2283772)
# zebrafish Estrogen Receptor (ESR1), esr1 (gene 259252), sequence (P57717 whole entry, looked up, the tested form may be a part): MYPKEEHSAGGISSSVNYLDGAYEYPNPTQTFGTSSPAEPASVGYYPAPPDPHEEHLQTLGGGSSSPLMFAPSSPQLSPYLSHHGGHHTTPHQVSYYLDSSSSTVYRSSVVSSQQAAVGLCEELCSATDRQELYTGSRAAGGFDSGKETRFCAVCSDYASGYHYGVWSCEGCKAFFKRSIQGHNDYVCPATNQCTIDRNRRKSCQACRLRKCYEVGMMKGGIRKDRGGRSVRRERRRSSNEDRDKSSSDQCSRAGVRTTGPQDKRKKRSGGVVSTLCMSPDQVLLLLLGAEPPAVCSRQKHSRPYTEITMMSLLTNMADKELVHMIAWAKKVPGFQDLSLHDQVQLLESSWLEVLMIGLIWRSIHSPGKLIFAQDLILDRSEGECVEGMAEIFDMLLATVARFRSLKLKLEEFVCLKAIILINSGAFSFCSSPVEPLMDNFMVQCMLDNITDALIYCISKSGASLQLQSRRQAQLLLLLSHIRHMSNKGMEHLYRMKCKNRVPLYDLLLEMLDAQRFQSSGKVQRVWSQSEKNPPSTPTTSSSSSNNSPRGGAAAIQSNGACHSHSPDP
# Procedure, shortened: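 Exogenous chimeric receptor-GAL4 activity is measured in transiently transfected human HepG2 liver cells after 24 h compound exposure. Reporter transcripts are detected by RT-PCR and fluorescent capillary electrophoresis, analysed for signal gain relative to DMSO.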
# [3] = test system: zebrafish Estrogen Receptor (ESR2B), gene 317733; experiment: ATG_zfER2b_XSP1: Attagene TRANS-FACTORIAL Multi-Species (XSP1) HepG2 Assay for zebrafish Estrogen Receptor (ESR2B) (AID 2283773)
# Procedure, shortened: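 Human hepatoma HepG2, transiently transfected with multi-reporter units; exogenous zebrafish ESR2B-Gal4 activity measured. Exposure 24 h alongside 3 nM 6-alpha-fluorotestosterone to partly stimulate AR.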
# [4] = test system: frog Estrogen Receptor (ESR2), gene 100174814; experiment: ATG_frER2_XSP1: Attagene TRANS-FACTORIAL Multi-Species (XSP1) HepG2 Assay for frog Estrogen Receptor (ESR2) (AID 2283774)
# Procedure, shortened: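 Multiplexed TRANS-format reporter assay in human hepatoma HepG2: chimeric nuclear receptor-Gal4 activity reported as mRNA induction at 24 h, detected by fluorescent RT-PCR products on capillary electrophoresis and fitted upward from DMSO baseline.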
# [5] = test system: frog Estrogen Receptor (ESR1), gene 398734; experiment: ATG_frER1_XSP1: Attagene TRANS-FACTORIAL Multi-Species (XSP1) HepG2 Assay for frog Estrogen Receptor (ESR1) (AID 2283777)
# Procedure, shortened: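 After transient transfection and 24 h compound treatment, total RNA from HepG2 cells was reverse-transcribed, amplified, FAM-labeled and resolved by capillary electrophoresis. Signal increases were fitted against DMSO controls.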
# [6] = test system: zebrafish Estrogen Receptor (ESR2A), gene 317734; experiment: ATG_zfER2a_XSP1: Attagene TRANS-FACTORIAL Multi-Species (XSP1) HepG2 Assay for zebrafish Estrogen Receptor (ESR2A) (AID 2283778)
# Procedure, shortened: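 Gain-of-signal reporter transcription readout from GAL4-UAS units in transiently transfected HepG2 cells, 24 h exposure, 3 nM 6-alpha-fluorotestosterone co-present. Detection by RT-PCR with capillary electrophoresis fluorescence.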
# [7] = molecular target: chicken Estrogen Receptor (ESR1), ESR1 (gene 396099) (UniProt P06212); experiment: ATG_chERa_XSP1: Attagene TRANS-FACTORIAL Multi-Species (XSP1) HepG2 Assay for chicken Estrogen Receptor (ESR1) (AID 2283779)
# chicken Estrogen Receptor (ESR1), ESR1 (gene 396099), sequence (P06212 whole entry, looked up, the tested form may be a part): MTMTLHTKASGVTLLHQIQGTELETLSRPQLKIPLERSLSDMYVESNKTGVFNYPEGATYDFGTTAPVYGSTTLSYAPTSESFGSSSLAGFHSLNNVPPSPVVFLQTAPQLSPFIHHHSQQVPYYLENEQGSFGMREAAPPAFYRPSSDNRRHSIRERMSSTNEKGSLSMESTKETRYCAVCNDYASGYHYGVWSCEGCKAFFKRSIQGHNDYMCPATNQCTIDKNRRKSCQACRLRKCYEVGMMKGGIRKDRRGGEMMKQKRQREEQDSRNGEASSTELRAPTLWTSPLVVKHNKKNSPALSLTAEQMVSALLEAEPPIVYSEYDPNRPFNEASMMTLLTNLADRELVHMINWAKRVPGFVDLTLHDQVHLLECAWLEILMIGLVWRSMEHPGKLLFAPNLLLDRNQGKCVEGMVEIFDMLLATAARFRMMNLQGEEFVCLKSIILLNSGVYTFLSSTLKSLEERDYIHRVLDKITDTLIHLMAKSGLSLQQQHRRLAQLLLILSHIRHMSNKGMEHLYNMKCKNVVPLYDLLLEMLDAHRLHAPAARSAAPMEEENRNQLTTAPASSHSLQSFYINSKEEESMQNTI
# Procedure, shortened: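 Gain-of-signal reporter transcription, relative to DMSO, was scored in transiently transfected HepG2 cells after a 24 h dose. Fluorescence intensity of amplified, digested reporter cDNA fragments served as the endpoint.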
# [8] = molecular target: Estrogen receptor (Homo sapiens) (UniProt P03372); experiment: ATG_hERa_XSP1: Attagene TRANS-FACTORIAL Multi-Species (XSP1) HepG2 Assay for human Estrogen Receptor (ESR1) (AID 2283780)
# Estrogen receptor (Homo sapiens), sequence (P03372 whole entry, looked up, the tested form may be a part): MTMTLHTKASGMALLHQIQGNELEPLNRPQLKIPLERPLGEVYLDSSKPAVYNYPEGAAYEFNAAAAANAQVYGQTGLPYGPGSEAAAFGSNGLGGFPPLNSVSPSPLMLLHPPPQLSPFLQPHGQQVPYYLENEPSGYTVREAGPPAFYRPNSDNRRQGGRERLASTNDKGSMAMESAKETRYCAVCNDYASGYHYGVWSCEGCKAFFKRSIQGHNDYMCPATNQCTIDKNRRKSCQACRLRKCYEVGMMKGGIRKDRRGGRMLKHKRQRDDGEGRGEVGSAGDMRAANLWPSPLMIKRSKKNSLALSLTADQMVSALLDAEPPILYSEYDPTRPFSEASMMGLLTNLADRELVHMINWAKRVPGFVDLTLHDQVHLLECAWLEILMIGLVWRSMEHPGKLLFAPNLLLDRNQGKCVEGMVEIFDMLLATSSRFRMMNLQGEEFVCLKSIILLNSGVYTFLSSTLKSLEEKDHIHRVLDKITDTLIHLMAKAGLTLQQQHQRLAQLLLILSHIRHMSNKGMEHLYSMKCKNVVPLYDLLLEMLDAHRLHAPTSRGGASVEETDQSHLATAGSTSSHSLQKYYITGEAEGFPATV
# Procedure, shortened: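 Reporter transcripts from multiplexed GAL4-UAS units driven by NR-Gal4 chimeras in transiently transfected HepG2 were measured by RT-PCR with capillary electrophoresis 24 h post-dose, with 3 nM 6-alpha-fluorotestosterone present; gain-of-signal relative to DMSO.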
smiles,measurement,setting,value
C(=C(c1ccccc1)c1ccccc1)c1ccccc1,outcome,[1],inactive
same,AC50,[2],272 nM (active)
same,AC50,[3],50.4 nM (active)
same,AC50,[4],24.9 nM (active)
same,outcome,[5],inactive
same,outcome,[6],inactive
same,AC50,[7],198 nM (active)
same,AC50,[8],33.6 nM (active)
